Assay outcomes as filed in PubChem BioAssay.
Shown is part of a subset that was picked to be rich in hits.
PI4K2A inh: inhibitors of human PI4K2A; Q9BTU6; activity change, negative = inhibition, % at 76.9 µM; AID 1346378; purified PI4K2A, ADP-Glo luminescence, 1 h; hits give low values; 420,000 compounds, 0.13% hits; in the data active = activity change below about -50%; inconclusive = mostly about -30% to -49%
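PI4K2A activity was measured by ADP-Glo luminescence: enzyme (4 ug/mL stock) and phosphatidylinositol (1.2 mM stock) in Tris pH 7.5/MgCl2/EGTA/Triton X-100 buffer were reacted with ATP (300 microM stock) for one hour at ambient temperature.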
PGK inhibitor: blocks T. brucei phosphoglycerate kinase; PGK/GAPDH coupled, Kinase-Glo luminescence, 60 min; P07378; 380,000 compounds, 0.043% hits; Potency, µM (highest dose often 57.5 µM), hits mostly inhibitors; AID 602233; active = well fitted inhibition curve with a large enough effect; inconclusive = small, poorly fitted or top-dose-only effect; inactive = no such curve, though single readings can be large or run the other way; also: nearly all actives have a fitted effect of over 60% in size
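Luminescent ATP detection (Kinase-Glo Plus) follows a 60-minute room-temperature incubation, with wells lacking PGK as controls. Buffer: 100 mM TEA (pH 7.6), 5 mM MgCl2, 0.01% Tween-20. Coupling enzyme GAPDH (100 nM final) supplies unstable 1,3-BPG in-well.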
PI5P4K alpha inh: PI5P4K alpha (human) kinase inhibition. P48426. PI5P4Kalpha enzyme, ADP-Glo luminescence, 60 min; hits give low values. max response, %. 330,000 compounds, 1.2% hits. AID 652105; active = max response of -50% or lower; inconclusive = between -30% and -50%; inactive = -30% or higher; also: value at the top dose of about 77 µM
Target sequence (P48426 whole entry, looked up): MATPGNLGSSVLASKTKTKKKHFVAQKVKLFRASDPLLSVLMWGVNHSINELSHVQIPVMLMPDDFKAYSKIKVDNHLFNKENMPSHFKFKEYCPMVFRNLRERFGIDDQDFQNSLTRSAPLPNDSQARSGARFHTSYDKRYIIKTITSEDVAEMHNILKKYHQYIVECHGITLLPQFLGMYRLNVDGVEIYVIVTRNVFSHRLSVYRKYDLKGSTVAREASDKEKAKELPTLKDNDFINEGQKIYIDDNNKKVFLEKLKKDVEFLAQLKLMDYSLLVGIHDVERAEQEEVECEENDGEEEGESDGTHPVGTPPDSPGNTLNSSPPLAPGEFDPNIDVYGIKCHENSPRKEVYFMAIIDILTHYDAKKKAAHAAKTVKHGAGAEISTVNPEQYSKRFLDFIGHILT
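qHTS, 1536-well: enzyme/substrate mix, compound by pin tool, 5 microM ATP final; RT 60 min; ADP-Glo reagents 1 (45 min) then 2 (30 min); luminescence.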
Pin1 inhibitor: blocks the human prolyl isomerase Pin1. Q13526. Pin1 FP peptide displacement, HiFluor488, 10 min. Potency, µM (top dose mostly 115 µM), most hits filed as inhibitors. 390,000 compounds, 0.009% hits; active = well fitted inhibition curve with a large enough effect in the polarisation, with a control signal flat, not every such curve was filed as active; inconclusive = small, poorly fitted or top-dose-only effect, or effect the other way, or a change in a side signal; inactive = no such curve, though single readings can be large or run the other way; the % refers to the polarisation
Target sequence (Q13526 whole entry, looked up): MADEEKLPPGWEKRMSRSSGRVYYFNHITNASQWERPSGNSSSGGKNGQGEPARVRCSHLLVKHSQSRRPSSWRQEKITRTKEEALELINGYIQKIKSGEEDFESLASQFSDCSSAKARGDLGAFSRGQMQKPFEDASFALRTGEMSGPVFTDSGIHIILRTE
Large screens that a line does not name were inactive.

CCCCCCCCCCCC1=C(O)C(=O)C=C(O)C1=O	PI5P4K alpha inh -62, Pin1 inhibitor 28µM
NC1=C(Cl)C(=O)c2ccccc2C1=O	PI5P4K alpha inh -55.7
Cc1ccc(-n2c(=O)[nH]c3sc4c(c3c2=O)CCCC4)cc1	none (no result: PI5P4K alpha inh)
CC1(C(=O)O)CCCN1C(=O)c1ccc(Cl)cc1Cl (centres undefined)	none (no result: PGK inhibitor, Pin1 inhibitor)
CC1(c2ccc3c(c2)OCCO3)NC(=O)N(CC(=O)c2ccc[nH]2)C1=O (centres undefined)	PI5P4K alpha inh -53
NC1=NC(=O)/C(=C\c2ccco2)S1	PI5P4K alpha inh -96.3, Pin1 inhibitor inconclusive
O=C(CSc1nc2c([nH]c3ccccc32)c(=O)n1-c1cccc(Cl)c1)N1CCCC1	none (no result: PI5P4K alpha inh)
Nc1c(/C=C2\C=Nc3ccccc32)c(=O)nc2sc(CC(=O)N3CCOCC3)nn12	PI5P4K alpha inh -53
CC(/C=C/c1ccccc1F)=N\NC(=O)c1ccc(Cl)cc1	PI5P4K alpha inh -68.2
COc1ccc(-n2ccnc(NCc3cccs3)c2=O)cc1OC	none (no result: PI5P4K alpha inh)
COc1ccc(C(=O)O)cc1COc1ccc(NC(C)=O)cc1	none (no result: PI4K2A inh, PGK inhibitor, PI5P4K alpha inh)
COC(=O)C1Sc2[nH]c(=O)sc2C2c3ccccc3OC(=O)C12 (centres undefined)	none
O=C(/C=C/c1ccccc1Cl)c1ccc(O)cc1	PI5P4K alpha inh -53.6
CCOC(=O)C1=C(COC(=O)/C=C/c2ccc(OC)cc2)NC(=O)NC1C (centres undefined)	none
Cc1c(Cl)cccc1NS(=O)(=O)c1ccc2c(c1)C1C=CCC1C(c1ccc(C(=O)O)cc1)N2 (centres undefined)	PGK inhibitor inconclusive, PI5P4K alpha inh -102, Pin1 inhibitor inconclusive
CN(C)C(=O)c1cccc(-c2cc(NC=O)c3ncc(-c4ccc(F)cc4)n3c2)c1	none (no result: PGK inhibitor, Pin1 inhibitor)
N#Cc1ccsc1NC(=O)CSc1nnnn1-c1ccc(O)cc1	PI5P4K alpha inh -61.1, Pin1 inhibitor inconclusive
CN(CC(=O)Nc1c(Cl)cccc1Cl)C(=O)c1n[nH]c2ccccc12	none
CCOc1ccc(/C=N/NC(=O)c2[nH]ncc2Br)c(O)c1	PI4K2A inh -74.9, PGK inhibitor inconclusive, PI5P4K alpha inh inconclusive
COc1cccc(-c2cc(NC=O)c3ncc(-c4ccc(C(C)=O)cc4)n3c2)c1	PI5P4K alpha inh -68 (no result: PGK inhibitor, Pin1 inhibitor)
Cc1oc(-c2ccc3c(c2)OCCO3)cc1C(=O)O	PI4K2A inh -75, PGK inhibitor inconclusive
O=c1c(-c2c(O)cc(O)c3c(=O)cc(-c4ccc(O)cc4)oc23)c(-c2ccc(O)cc2)oc2cc(O)cc(O)c12	PI4K2A inh inconclusive, PGK inhibitor inconclusive, PI5P4K alpha inh -83, Pin1 inhibitor inconclusive
CC1=C(C(=O)OCc2ccccc2)C(c2ccccc2OS(=O)(=O)c2ccc([N+](=O)[O-])cc2)NC(=O)N1CCCC(=O)O (centres undefined)	PI5P4K alpha inh -64.4
O=C(Nc1cccc(F)c1)c1ccc2c(c1)N(Cc1ccccc1)C(=O)c1ccccc1S2(=O)=O	none (no result: PI5P4K alpha inh)
O=C1C(Cl)=C(Nc2ccc3cn[nH]c3c2)C(=O)c2ccccc21	PI5P4K alpha inh -87
CC(Cl)OC(=O)Nc1cccc2cccnc12 (centres undefined)	none (no result: PI4K2A inh, PGK inhibitor, PI5P4K alpha inh)
CC(=O)Nc1cccc(-c2cc(NC=O)c3ncc(-c4cccc(C(C)=O)c4)n3c2)c1	PI5P4K alpha inh -55 (no result: PGK inhibitor, Pin1 inhibitor)
Cc1nnc(NC(=O)CSc2nnc(-c3ccco3)n2C(C)C)s1	none
Cc1cc(O)c(CN2CCN(c3ccccc3)CC2)c2oc(=O)cc(C)c12	none (no result: PGK inhibitor, PI5P4K alpha inh)
CCC1=NN2C(=N)/C(=C/c3ccc(OS(=O)(=O)c4ccccc4)cc3)C(=O)N=C2S1	PI5P4K alpha inh -63, Pin1 inhibitor inconclusive
CCOC(=O)C1=C(C)N(CCCC(=O)O)C(=O)NC1c1ccc([N+](=O)[O-])cc1 (centres undefined)	PI5P4K alpha inh -86.2
Cn1ccc2c(N3c4ccccc4CCc4ccccc43)cc3c(c21)C1CCC3O1 (centres undefined)	none (no result: PGK inhibitor, Pin1 inhibitor)
CCc1ccc(Nc2nnc(SCC(=O)Nc3sccc3C(N)=O)s2)cc1	none
Cc1noc(C)c1S(=O)(=O)Nc1ccc(C(=O)Nc2ccc(C(C)C)cc2)cc1	none (no result: PI5P4K alpha inh)
COc1ccccc1-n1cnnc1SCC(=O)c1c[nH]c2ccccc12	PI5P4K alpha inh -56
CCOC(=O)C1=C(C)N(CCCC(=O)O)C(=O)NC1c1ccccc1OS(=O)(=O)c1ccc([N+](=O)[O-])cc1 (centres undefined)	PI5P4K alpha inh inconclusive
CC1(C(=O)Nc2cccc3ncccc23)CCN1C(=O)Cc1ccc(-c2ccccc2)cc1 (centres undefined)	none (no result: PGK inhibitor, Pin1 inhibitor)
